Source: the supplement of paper PMC12632987
In all, about 2,300 sequences were measured (“median log2 fold change of GCK-ALFA target abundance (FLAG IP / Myc IP barcode read proportion)”: median about 0.095, lowest 2% from about -0.47 on). The list comes from a sample in which the lowest values are over-represented; it also holds similar and randomly drawn sequences.

B1: LC3A_free_0_2116 (protein)
chain: KKTVVEVLVILDESTTEEEAKKAYEELKKKAEEIAKKYGWEVKVELSKSDGSWIITVTLTSDSTDIDKALEIARELSDAAEEIAKELGLDATIYESVYLE
B2: LC3A_28_1087 (protein)
chain: SELEEQLKKALEEAKKAKEEGKEVTLEITVPDTATEEDIELVKETLKEIAEIAKELPSLSVVINLTGKNAQAKATELSAHAEELEKEVPNLTVIIALDED
B3: LC3A_3_1520 (protein)
chain: MEEIEKEIIKLLKEAGASEETIEKAKELLKLLRERGYLNAMKTLLEELKELKDAPVETIEAFVKDVLELVKTEDLSEEELSKRIKELATIAKNDAEIEEL
B4: LC3A_6_2066 (protein)
chain: KLYKITIDILLKSEKPEEALKVAKEIAEEIRKFAEEINKEYNGAVKKLEIKIEEIDGEVFLTIEIVAEEKAVNEIIDKVDEIVEENKEYVAASMISVEEL
B5: LC3A_28_724 (protein)
chain: NRLEASIAAALARARALAAAGESDVIEITIPGDATEEDIERVIEALEEIAAITADLPRTDIVINVEGGVKQEHIDRLADAAEAIEARYPNVTVIIALDEE
B6: LC3A_55_2007 (protein)
chain: MEVFIFITENAETGEILALEVEVDSDPERLLEALRAAGEELAAELFRLANGRRLDEEEMAEIKARYSPEEVRAAVEALIAVLESLPDVKVSVLIELEEEE
B7: LC3A_13_341 (protein)
chain: TVTLEVETAEELRERGFAALAAHPGETIRITVTVRDEEEAEAIAEVLAELVRAAAEAGSDLEITIRGPRDLVLYVALEVGSEAYEHIDKVTVTITEEVVE
B8: LC3A_147_449 (protein)
chain: MLYEITVDALFKNDPALAEEVAEQLKAIAEKHGGEVEVEFEEEQVSPTTTEYFLNVTITFEDKAKAQAAETEIAALLDETAAKHPDKFLGAILSFEEVEP
B9: LC3A_3_1611 (protein)
chain: MEELIERELERLREAGFSPEVLEEARKVLEALAEKGYRRAIEKLTEELLKLKDVDPELVIEALREILRIVTEEDLSEEEVIEEIEREFRVVRLESEIIEL
B10: LC3A_free_8_2519 (protein)
chain: KSKAFAQRVVAILEELEKEIVKLLKEKGASRLDILEAELLIGSIIAEVISLQDKSPEEIIKAVKEGLKELVEELEKYKEEVKKLAEEALKKIEAAKKELE
B11: LC3A_3_1395 (protein)
chain: FEEIRKETIEYLKKAGKSEEVIKAAEEALELLEKRGYLEAAKTFLEELKKMKDVSDELLLWFLNEVINYLKTNDDDEETVIKKIKEFATIVKNESEIEEL
B12: LC3A_147_483 (protein)
chain: MRIDIDALIKGEETVEEFIERLEEKKEELEEEGVEVELEIEVEEVEEGVYYLKVTVTIKAETKEKEKEAADKIIDTIEEFEEENKDKVLGVLISVEEIEE
B13: LC3A_28_1260 (protein)
chain: SELEKNIEAAIAEVKEAVAKGEEAVVTIKVPAGITEEEVEKVIETMEKIAELGKSLPSVTIIVDVEKGVKQEHIDKLVDKGEELEKKYPNLTVIFALEEE
B14: LC3A_45_1982 (protein)
chain: MWEATIDLLVPRELAEEAYAILKEAGAELVARHGDDLKVDWDALDASYEASRDEEEVYLRLNIYHPDKQVALDSAVEIVDRLEERLGRKVAAIISVKEVP
B15: LC3A_23_600 (protein)
chain: MVTVEADHVVKNDPELAEEKTKKLLEEIKKILEKNKDYIKDYKIEVEFYTDEDGNTVVRITVTVKVKDDPEKAQEIANELISAFDEILPDAVIAYDVEED
B16: LC3A_28_836 (protein)
chain: SFAEEEIKKAKKALEKAKETKEDVVVEVVIKSTMTPEEAQYIMDELEKEVSKLPKDVKVSIVFLAEEPVDPEVLQTIADGGDEIEEKYPNVTVIIALPEE
B17: LC3A_28_985 (protein)
chain: SAMEERLAAALAEAKAAAAAGEATVITIEVPSTATEEDIEKAVAALKEIGEILKGVKGSAIVVDLESGVPEEHIRKLADAGEEVEKANPDVSVIFALDED
B18: LC3A_141_362 (protein)
chain: AVKKKTYTYTATTYDEALKVAEEIGKEIKKFMEETGAEEVKVTVTITSYNEKTGEVTTETDTYTVTKENLDLFIEGLEIDLLSAFDKGADKIVVKVTIET
B19: LC3A_28_758 (protein)
chain: MDVAEIVAAAIAEAKAAAAAGEEAVIRIRVPAGATQEDIDKVIAGLEEIAEIRKDMKSTSIVIDIEAGVSQENIDKLIDAGEAIEKKYPNITVIFALDED

Target: MAP1LC3A, Q9H492
Experiment: median log2 fold change of GCK-ALFA target abundance (FLAG IP / Myc IP barcode read proportion) (log2 ratio); each designed protein is fused to an ALFA-tag nanobody in HEK293 cells to bring the named protein to FLAG-tagged glucokinase (GCK); Myc marks an untargeted standard; higher = target protein stabilised (more abundant)
Settings: target protein: 3xFLAG-MCP-GCK-ALFA reporter; HEK293 landing pad (RPLP)
Procedure, shortened: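 Sequencing of reverse-transcribed, amplified circular RNA barcodes from anti-FLAG and anti-Myc immunoprecipitates provided the readout for an ALFA-nanobody-fused binder library recombined into HEK293 landing-pad cells. Those cells were induced with 2 μg mL^−1 doxycycline, transfected with a plasmid expressing a FLAG-tagged target and a Myc-tagged standard, and lysed after 48 h. Target abundance is the per-binder median log2 ratio of FLAG to Myc barcode read proportions. Only barcodes at a proportion of ≥10^−7 in both replicates and binders with ≥3 barcodes per replicate were kept, with a 10^−6 pseudocount added before the two replicates were pooled.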

Row | Binder | median log2 fold change
1 | B1 | -0.122
2 | B2 | 0.251
3 | B3 | 0.547
4 | B4 | -0.173
5 | B5 | 0.154
6 | B6 | 0.119
7 | B7 | 0.0625
8 | B8 | -0.603
9 | B9 | 0.132
10 | B10 | -0.243
11 | B11 | 0.436
12 | B12 | -0.904
13 | B13 | -0.13
14 | B14 | 0.0214
15 | B15 | -0.566
16 | B16 | 0.111
17 | B17 | -0.274
18 | B18 | -0.96
19 | B19 | 0.124
